According to PubChem BioAssay (EPA / NIEHS):
Records with an inconclusive call do not appear. Calls of active or inactive are those of the source. The calls were made as follows, unless noted: active = hit-call score of the fitted dose curve at least 0.9, where 1 is the maximum; inconclusive = response in the unintended direction; inactive = score below 0.9.

What was measured:
[1] = read-out: Interleukin-8 (IL8), CXCL8 (gene 3576); assay: BSK_3C_IL8: BioMAP Diversity Plus: 3C Assay for Interleukin-8 (IL8) Biomarker Activity (AID 2283020; active = hit-call score of the fitted dose curve at least 0.9, where 1 is the maximum; inactive = score below 0.9); settings: primary human endothelial cells (HUVEC); actives raise or lower the signal
Method in brief: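 Primary human umbilical vein endothelial cells (3C system) were exposed to test chemical for 24 h, then IL-8 was quantified by ELISA. Responses were fitted bidirectionally against DMSO vehicle as baseline.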

[2] = read-out: Thrombomodulin, THBD (gene 7056); assay: BSK_3C_Thrombomodulin: BioMAP Diversity Plus: 3C Assay for Thrombomodulin Biomarker Activity (AID 2283029; active = hit-call score of the fitted dose curve at least 0.9, where 1 is the maximum; inactive = score below 0.9); settings: primary human endothelial cells (HUVEC); actives raise or lower the signal
Method in brief: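 Primary human umbilical vein endothelial cells (3C system) were exposed to chemical for 24 h, then thrombomodulin levels were measured by ELISA. Activity was fitted bidirectionally against the DMSO negative control as baseline.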

[3] = read-out: Vascular cell adhesion molecule 1 (VCAM1), VCAM1 (gene 7412); assay: BSK_CASM3C_VCAM1: BioMAP Diversity Plus: CASM3C Assay for Vascular cell adhesion molecule 1 (VCAM1) Biomarker Activity (AID 2283055; active = hit-call score of the fitted dose curve at least 0.9, where 1 is the maximum; inactive = score below 0.9;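 also: VCAM-1 protein level quantified by ELISA on the cells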); settings: primary human coronary artery smooth muscle cells; actives raise or lower the signal
CD40, CD40 (gene 958) = assay: BSK_SAg_CD40: BioMAP Diversity Plus: SAg Assay for CD40 Biomarker Activity (AID 2283088; active = hit-call score of the fitted dose curve at least 0.9, where 1 is the maximum; inactive = score below 0.9); settings: primary human HUVEC with PBMC; actives raise or lower the signal
Method in brief: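 Human umbilical vein endothelial cells co-cultured with PBMC; CD40 levels measured by ELISA with fluorescence read-out 24 h after chemical dosing. Gain or loss of signal fitted bidirectionally against DMSO baseline.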

[4] = CCTE_Harrill_HTTr_Viability_MCF7: CCTE's 6-hour Cell Viability Assessment for the High-Throughput Transcriptomics (HTTr) Platform, in MCF-7 cells cultured in DMEM + 10% fetal bovine serum, Harrill Lab (AID 2284010; active = hit-call score of the fitted dose curve at least 0.9, where 1 is the maximum; inactive = score below 0.9)
Method in brief: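 Membrane integrity was scored by high-content imaging of propidium iodide dye exclusion after a 6 h exposure across an eight-point dilution series. Data were fitted bidirectionally relative to DMSO as negative control and baseline.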

[5] = target: Bile acid receptor (Homo sapiens) (UniProt Q96RI1); assay: ATG_IR1_CIS: Attagene CIS-FACTORIAL HepG2 Assay for human Nuclear Receptor Subfamily 1 Group H Member 4 (NR1H4), IR1 submotif (AID 2282946; active = hit-call score of the fitted dose curve at least 0.9, where 1 is the maximum; inactive = score below 0.9); settings: IR1 reporter transcription, actives raise or lower the signal
Sequence of Bile acid receptor (Homo sapiens) (Q96RI1 whole entry, looked up): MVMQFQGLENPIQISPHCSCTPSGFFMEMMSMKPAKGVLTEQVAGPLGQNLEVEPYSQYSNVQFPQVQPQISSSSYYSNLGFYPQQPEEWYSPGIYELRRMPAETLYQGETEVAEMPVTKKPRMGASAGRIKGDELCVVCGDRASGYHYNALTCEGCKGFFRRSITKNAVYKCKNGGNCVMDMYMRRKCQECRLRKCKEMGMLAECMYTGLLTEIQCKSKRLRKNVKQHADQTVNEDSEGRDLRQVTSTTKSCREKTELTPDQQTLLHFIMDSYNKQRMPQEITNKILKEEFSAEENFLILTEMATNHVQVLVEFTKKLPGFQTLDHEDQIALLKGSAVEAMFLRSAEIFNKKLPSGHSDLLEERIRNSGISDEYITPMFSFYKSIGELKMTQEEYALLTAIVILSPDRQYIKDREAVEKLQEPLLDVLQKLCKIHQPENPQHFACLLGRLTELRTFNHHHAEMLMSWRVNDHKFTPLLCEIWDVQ
Method in brief: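 HepG2 cells transiently transfected with multiple cis-promoter-driven reporter units to measure endogenous transcription factor activity; 24 h exposure. Reporter mRNA read by RT-PCR, FAM labelling, HpaI digestion and capillary electrophoresis. Bidirectional fit versus DMSO.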

[6] = ATG_PPRE_CIS: Attagene CIS-FACTORIAL HepG2 Assay for human Peroxisome Proliferator-activated Response Element (PPRE) (AID 2282958; active = hit-call score of the fitted dose curve at least 0.9, where 1 is the maximum; inactive = score below 0.9); settings: HepG2 PPRE cis-element reporter, Attagene transcription factor profiling; actives raise or lower the signal
Method in brief: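 HepG2 cells transiently transfected with multiplexed cis-element reporter units measure endogenous transcription factor activity. After 24 h compound exposure, reporter mRNA is quantified by RT-PCR, 6-FAM labeling, HpaI digestion and capillary electrophoresis; bidirectional fits are made against DMSO baseline.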

[7] = target: Oxysterols receptor LXR-alpha (Homo sapiens) (UniProt Q13133); assay: ATG_LXRa_TRANS: Attagene TRANS-FACTORIAL HepG2 Assay for human Liver X Receptor alpha (LXRa) (AID 2282980); settings: HepG2 Attagene TRANS reporter, LXRa transactivation
Sequence of Oxysterols receptor LXR-alpha (Homo sapiens) (Q13133 whole entry, looked up, the tested form may be a part): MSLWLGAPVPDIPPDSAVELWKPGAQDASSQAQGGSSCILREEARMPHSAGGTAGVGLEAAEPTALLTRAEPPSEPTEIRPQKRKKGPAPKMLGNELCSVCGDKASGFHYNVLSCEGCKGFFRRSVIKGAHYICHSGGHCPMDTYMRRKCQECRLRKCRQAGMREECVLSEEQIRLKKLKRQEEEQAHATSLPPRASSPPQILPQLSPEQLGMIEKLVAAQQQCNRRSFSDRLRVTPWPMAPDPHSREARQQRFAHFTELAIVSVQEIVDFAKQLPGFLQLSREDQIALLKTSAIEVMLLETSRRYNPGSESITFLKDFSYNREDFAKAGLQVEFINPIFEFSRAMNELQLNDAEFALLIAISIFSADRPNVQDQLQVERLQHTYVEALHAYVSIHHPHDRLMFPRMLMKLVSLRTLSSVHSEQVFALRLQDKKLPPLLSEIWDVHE
Method in brief: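 HepG2 cells were transiently transfected with multiplexed reporter units driven by chimeric LXRa–GAL4 fusion proteins, then dosed for 24 h. Reporter mRNA was quantified by RT-PCR, fluorescent labelling and capillary electrophoresis; gain of signal fitted against DMSO baseline.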

[8] = target: Oxysterols receptor LXR-beta (Homo sapiens) (UniProt P55055); assay: ATG_LXRb_TRANS: Attagene TRANS-FACTORIAL HepG2 Assay for human Liver X Receptor beta (LXRb) (AID 2282981); settings: HepG2 Attagene TRANS GAL4-LXRb reporter, mRNA
Sequence of Oxysterols receptor LXR-beta (Homo sapiens) (P55055 whole entry, looked up, the tested form may be a part): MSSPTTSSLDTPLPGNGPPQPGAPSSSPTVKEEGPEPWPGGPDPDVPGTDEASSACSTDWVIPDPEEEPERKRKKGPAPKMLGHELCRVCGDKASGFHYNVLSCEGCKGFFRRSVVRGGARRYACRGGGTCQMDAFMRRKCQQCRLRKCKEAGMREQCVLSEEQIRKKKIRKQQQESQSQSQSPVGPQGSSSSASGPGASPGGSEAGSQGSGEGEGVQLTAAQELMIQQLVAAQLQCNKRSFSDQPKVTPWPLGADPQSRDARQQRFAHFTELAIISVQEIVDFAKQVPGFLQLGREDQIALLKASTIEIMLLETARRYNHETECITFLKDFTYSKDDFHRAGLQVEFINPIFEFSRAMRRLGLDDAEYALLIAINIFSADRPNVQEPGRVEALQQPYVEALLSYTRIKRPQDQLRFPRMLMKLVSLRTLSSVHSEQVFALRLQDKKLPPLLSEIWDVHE
Method in brief: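 Gain-of-signal mRNA reporter endpoint, DMSO as negative control. Transiently transfected HepG2 cells carrying the NR-Gal4 chimera and GAL4-UAS reporter units were treated 24 h; transcripts quantified by RT-PCR and capillary electrophoresis fluorescence.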

[9] = target: Nuclear receptor subfamily 4 group A member 2 (Homo sapiens) (UniProt P43354); assay: ATG_NURR1_TRANS: Attagene TRANS-FACTORIAL HepG2 Assay for human Nuclear Receptor Related Protein 1 (NURR1) (AID 2282985); settings: HepG2 Attagene TRANS reporter, mRNA readout
Method in brief: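 HepG2 / transient MRTU transfection / 24 h compound exposure / RT-PCR + CE fluorescence of reporter mRNA / gain-of-signal vs DMSO.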

[10] = target: human Peroxisome Proliferator-activated Receptor delta (PPARd), PPARD (gene 5467) (UniProt Q03181); assay: ATG_PPARd_TRANS: Attagene TRANS-FACTORIAL HepG2 Assay for human Peroxisome Proliferator-activated Receptor delta (PPARd) (AID 2283002)
Sequence of human Peroxisome Proliferator-activated Receptor delta (PPARd), PPARD (gene 5467) (Q03181 whole entry, looked up, the tested form may be a part): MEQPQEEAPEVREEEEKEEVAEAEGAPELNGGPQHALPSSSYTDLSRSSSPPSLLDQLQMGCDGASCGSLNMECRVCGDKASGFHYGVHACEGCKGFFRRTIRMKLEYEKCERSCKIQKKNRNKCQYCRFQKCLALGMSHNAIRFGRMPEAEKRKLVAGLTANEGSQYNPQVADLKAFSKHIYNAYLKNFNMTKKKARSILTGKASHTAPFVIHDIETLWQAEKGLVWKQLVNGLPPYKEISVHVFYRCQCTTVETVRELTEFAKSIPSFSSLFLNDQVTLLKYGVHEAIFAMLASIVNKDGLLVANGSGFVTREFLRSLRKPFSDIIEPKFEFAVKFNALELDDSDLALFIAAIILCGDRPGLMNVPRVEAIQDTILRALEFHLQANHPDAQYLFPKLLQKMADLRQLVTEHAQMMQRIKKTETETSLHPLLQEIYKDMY
Method in brief: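 Read-out: reporter mRNA induction, quantified by fluorescent RT-PCR products resolved by capillary electrophoresis. Human HepG2 liver cells carried transiently transfected Gal4-UAS reporter constructs with chimeric NR-Gal4 fusions. Cells were dosed for 24 h; DMSO served as baseline.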

[11] = target: Peroxisome proliferator-activated receptor gamma (Homo sapiens) (UniProt P37231); assay: ATG_PPARg_TRANS: Attagene TRANS-FACTORIAL HepG2 Assay for human Peroxisome Proliferator-activated Receptor-gamma (PPARg) (AID 2283007)
Sequence of Peroxisome proliferator-activated receptor gamma (Homo sapiens) (P37231 whole entry, looked up, the tested form may be a part): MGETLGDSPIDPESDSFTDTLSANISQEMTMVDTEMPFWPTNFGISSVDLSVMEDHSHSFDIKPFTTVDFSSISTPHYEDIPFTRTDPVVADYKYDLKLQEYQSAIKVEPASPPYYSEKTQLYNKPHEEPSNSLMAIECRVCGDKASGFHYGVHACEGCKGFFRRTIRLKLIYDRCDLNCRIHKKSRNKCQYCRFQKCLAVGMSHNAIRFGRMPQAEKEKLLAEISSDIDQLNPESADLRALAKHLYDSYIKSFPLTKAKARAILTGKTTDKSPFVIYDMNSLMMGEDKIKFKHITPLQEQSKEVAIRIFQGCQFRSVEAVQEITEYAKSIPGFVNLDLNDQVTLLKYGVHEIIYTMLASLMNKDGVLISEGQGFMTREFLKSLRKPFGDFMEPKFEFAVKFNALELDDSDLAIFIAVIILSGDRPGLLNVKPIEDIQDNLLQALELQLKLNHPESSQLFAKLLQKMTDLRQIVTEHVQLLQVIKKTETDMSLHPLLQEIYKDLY
Method in brief: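 HepG2 cells transiently transfected with multiplexed GAL4-UAS reporter units and exogenous chimeric NR-Gal4 proteins; reporter mRNA quantified after 24 h compound exposure by RT-PCR, fluorescent labelling, HpaI digestion and capillary electrophoresis; gain-of-signal fitted versus DMSO baseline.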

[12] = ATG_XTT_Cytotoxicity: Cytotoxicity Assessment in the Attagene TRANS-FACTORIAL HepG2 Assay (AID 2283584)
Method in brief: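 HepG2 human liver cells, transiently transfected with multiple GAL4-UAS reporter units, were dosed and read at 24 h by XTT as cell number. Loss of signal was fitted relative to DMSO negative control baseline.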

[13] = target: CCAAT/enhancer-binding protein beta (Homo sapiens) (UniProt P17676); assay: ATG_C_EBP_CIS: Attagene CIS-FACTORIAL HepG2 Assay for human CCAAT/Enhancer Binding Protein (C/EBP) beta (AID 2282927; active = hit-call score of the fitted dose curve at least 0.9, where 1 is the maximum; inactive = score below 0.9); settings: HepG2 Attagene cis-factorial transcription factor reporter; actives raise or lower the signal
Sequence of CCAAT/enhancer-binding protein beta (Homo sapiens) (P17676 whole entry, looked up): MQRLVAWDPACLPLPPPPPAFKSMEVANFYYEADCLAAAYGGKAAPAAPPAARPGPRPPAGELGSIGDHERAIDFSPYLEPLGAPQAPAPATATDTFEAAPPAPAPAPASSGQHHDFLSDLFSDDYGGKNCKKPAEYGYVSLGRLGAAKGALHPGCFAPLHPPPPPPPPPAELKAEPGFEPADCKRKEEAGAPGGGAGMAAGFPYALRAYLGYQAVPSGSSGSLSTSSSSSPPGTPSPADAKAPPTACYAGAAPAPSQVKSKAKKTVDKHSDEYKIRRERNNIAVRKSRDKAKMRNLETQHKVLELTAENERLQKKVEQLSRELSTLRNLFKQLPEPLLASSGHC
Method in brief: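 Transiently transfected HepG2 (MRTU library, endogenous TF-driven promoters); 24 h dosing; total RNA → oligo(dT) RT → PCR → 6-FAM primer extension → HpaI digest → CE; fit bidirectionally vs DMSO.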

[14] = ATG_VDRE_CIS: Attagene CIS-FACTORIAL HepG2 Assay for human Vitamin D Receptor Element (VDRE) (AID 2282968; active = hit-call score of the fitted dose curve at least 0.9, where 1 is the maximum; inactive = score below 0.9); settings: HepG2 VDRE cis-reporter transcription, actives raise or lower the signal
Method in brief: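 Cell-based multiplexed reporter format in human liver HepG2 cells, 24 h post-dose. Fluorescence from capillary electrophoresis of reporter cDNA gives the signal, with DMSO as negative control and baseline.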

[15] = target: Nuclear receptor subfamily 1 group I member 2 (Homo sapiens) (UniProt O75469); assay: ATG_PXR_TRANS: Attagene TRANS-FACTORIAL HepG2 Assay for human Pregnane X Receptor (PXR) (AID 2283008)
Sequence of Nuclear receptor subfamily 1 group I member 2 (Homo sapiens) (O75469 whole entry, looked up, the tested form may be a part): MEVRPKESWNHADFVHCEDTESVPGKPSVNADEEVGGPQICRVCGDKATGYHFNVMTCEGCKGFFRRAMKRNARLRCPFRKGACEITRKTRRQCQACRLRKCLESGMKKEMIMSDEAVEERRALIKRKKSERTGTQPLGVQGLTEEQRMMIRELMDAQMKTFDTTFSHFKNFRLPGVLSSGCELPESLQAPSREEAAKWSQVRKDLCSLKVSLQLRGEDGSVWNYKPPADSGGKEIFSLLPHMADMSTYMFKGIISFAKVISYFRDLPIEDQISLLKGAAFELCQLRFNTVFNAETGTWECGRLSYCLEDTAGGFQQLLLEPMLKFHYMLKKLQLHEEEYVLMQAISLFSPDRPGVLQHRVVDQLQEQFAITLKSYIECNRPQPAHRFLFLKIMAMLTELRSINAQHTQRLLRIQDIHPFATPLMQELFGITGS
Method in brief: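 Fluorescence intensity of FAM-labelled, HpaI-digested reporter amplicons, separated by capillary electrophoresis, quantifies induction. HepG2 cells with PXR-Gal4 trans-reporter system were exposed 24 h; DMSO defines baseline.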

[16] = target: human RAR-related Orphan Receptor beta (RORb), RORB (gene 6096) (UniProt Q92753); assay: ATG_RORb_TRANS: Attagene TRANS-FACTORIAL HepG2 Assay for human RAR-related Orphan Receptor beta (RORb) (AID 2283010)
Sequence of human RAR-related Orphan Receptor beta (RORb), RORB (gene 6096) (Q92753 whole entry, looked up, the tested form may be a part): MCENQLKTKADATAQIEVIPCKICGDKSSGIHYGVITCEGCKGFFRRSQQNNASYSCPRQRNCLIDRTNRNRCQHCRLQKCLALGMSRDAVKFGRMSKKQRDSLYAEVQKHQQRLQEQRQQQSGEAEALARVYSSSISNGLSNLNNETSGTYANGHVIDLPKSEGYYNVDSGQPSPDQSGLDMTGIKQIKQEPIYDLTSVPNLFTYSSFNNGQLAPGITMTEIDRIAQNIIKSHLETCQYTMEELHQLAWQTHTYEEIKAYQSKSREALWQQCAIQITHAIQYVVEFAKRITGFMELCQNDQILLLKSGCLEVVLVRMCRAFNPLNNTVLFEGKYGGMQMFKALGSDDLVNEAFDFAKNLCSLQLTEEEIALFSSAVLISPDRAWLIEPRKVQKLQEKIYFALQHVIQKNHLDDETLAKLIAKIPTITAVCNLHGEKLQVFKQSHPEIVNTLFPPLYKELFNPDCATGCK
Method in brief: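 HepG2 cells were transiently transfected with multiplexed GAL4-UAS reporter units expressing chimeric nuclear receptor–GAL4 proteins, then dosed for 24 h. Reporter mRNA was quantified by RT-PCR with fluorescent labelling and capillary electrophoresis; gain of signal was fitted relative to DMSO.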

[17] = ACEA_ER_AUC_viability: ACEA Biosciences xCELLigence Real-Time Cell Analysis on Estrogen Receptor Agonism for Viability (AID 2283782);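 also: continuous compound exposure with impedance area under curve over 80 h; hit means loss of impedance signal meaning reduced cell growth or viability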
Method in brief: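 T47D cells preconditioned in phenol red-free RPMI with charcoal-stripped FBS, then dosed with 8-point 1:4 series from 100 uM (up to 0.5% DMSO). Impedance monitored up to ~80 h; area-under-curve loss versus DMSO taken as viability.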

[18] = target: Retinoic acid receptor RXR-alpha (Homo sapiens) (UniProt P19793); assay: ATG_RXRa_TRANS: Attagene TRANS-FACTORIAL HepG2 Assay for human Retinoid X Receptor alpha (RXRa) (AID 2283012)
Sequence of Retinoic acid receptor RXR-alpha (Homo sapiens) (P19793 whole entry, looked up, the tested form may be a part): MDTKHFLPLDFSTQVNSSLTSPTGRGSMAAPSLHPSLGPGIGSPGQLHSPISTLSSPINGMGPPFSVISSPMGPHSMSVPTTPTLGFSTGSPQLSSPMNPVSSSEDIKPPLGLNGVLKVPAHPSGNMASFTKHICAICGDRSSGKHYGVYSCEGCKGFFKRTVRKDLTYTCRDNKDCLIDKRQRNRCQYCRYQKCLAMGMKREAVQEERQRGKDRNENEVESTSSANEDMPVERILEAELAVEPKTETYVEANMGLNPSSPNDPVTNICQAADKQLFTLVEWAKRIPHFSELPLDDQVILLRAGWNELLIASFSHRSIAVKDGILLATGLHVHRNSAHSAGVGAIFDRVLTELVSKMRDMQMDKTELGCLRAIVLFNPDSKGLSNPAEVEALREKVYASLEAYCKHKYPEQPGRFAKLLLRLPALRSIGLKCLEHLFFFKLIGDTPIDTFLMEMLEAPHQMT
Method in brief: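 HepG2 cells transiently transfected with multiplexed GAL4-UAS reporter units and chimeric NR-GAL4 fusions, dosed 24 h. Reporter mRNA measured by RT-PCR, FAM labelling, HpaI digestion and capillary electrophoresis; gain-of-signal fitted relative to DMSO baseline.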

[19] = target: Glucocorticoid receptor (Homo sapiens) (UniProt P04150); assay: ATG_GR_TRANS: Attagene TRANS-FACTORIAL HepG2 Assay for human Glucocorticoid Receptor (GR) (AID 2282978); settings: HepG2 Attagene TRANS GR reporter, mRNA transcription;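 also: activators score as hits since higher reporter transcript over DMSO is fitted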
Sequence of Glucocorticoid receptor (Homo sapiens) (P04150 whole entry, looked up, the tested form may be a part): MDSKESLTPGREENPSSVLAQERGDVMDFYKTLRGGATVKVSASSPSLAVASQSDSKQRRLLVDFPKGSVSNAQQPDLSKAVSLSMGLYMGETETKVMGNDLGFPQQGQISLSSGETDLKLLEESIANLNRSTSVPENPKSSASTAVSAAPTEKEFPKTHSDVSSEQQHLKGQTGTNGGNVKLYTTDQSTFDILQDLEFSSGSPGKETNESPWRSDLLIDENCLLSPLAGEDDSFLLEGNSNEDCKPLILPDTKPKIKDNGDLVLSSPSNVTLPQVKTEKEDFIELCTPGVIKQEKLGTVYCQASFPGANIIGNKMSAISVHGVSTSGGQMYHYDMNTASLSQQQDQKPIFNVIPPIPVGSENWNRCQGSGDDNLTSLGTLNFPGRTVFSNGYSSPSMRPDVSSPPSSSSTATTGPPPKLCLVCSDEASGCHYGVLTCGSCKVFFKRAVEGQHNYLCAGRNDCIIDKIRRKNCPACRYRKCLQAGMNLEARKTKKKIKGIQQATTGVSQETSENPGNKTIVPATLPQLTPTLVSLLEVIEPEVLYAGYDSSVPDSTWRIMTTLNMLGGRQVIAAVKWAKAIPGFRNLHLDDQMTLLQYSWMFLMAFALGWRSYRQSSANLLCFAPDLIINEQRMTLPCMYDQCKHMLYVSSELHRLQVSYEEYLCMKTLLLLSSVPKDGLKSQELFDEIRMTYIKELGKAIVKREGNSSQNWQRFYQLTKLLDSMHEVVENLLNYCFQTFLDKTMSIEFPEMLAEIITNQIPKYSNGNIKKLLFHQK
Method in brief: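 HepG2 cells transiently transfected with multiplexed reporter units in which chimeric NR-GAL4 proteins drive GAL4-UAS reporters; 24 h compound exposure. Reporter mRNA measured by RT-PCR, 6-FAM labelling, HpaI digestion and capillary electrophoresis; gain-of-signal fitted versus DMSO.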

Measured: AC50

O=C(C(=O)c1ccccc1)c1ccccc1
inactive: [1] | [2] | [3] | CD40, CD40 (gene 958) | [4]

Oc1ccc(Cl)cc1C1CCCC1
active: [5] 57.8 µM | [9] 8.65 µM | [11] 33.4 µM
inactive: [6] | [7] | [8] | [10] | [12] | [4]

CCCCOC(=O)COc1ccc(Cl)cc1Cl
inactive: [13] | [14] | [11] | [15] | [16] | [12] | [17]
active: [5] 24.4 µM

Cc1ccccc1S(=O)(=O)O
inactive: [13] | [16] | [18] | [12]

COC(=O)CCSCCC(=O)OC
inactive: [13] | [5] | [19] | [8] | [15]

CC(C)CC(=O)CC(C)C
inactive: [13] | [15] | [16] | [18] | [12] | [4]

O=C(O)c1ccccc1C(=O)O
inactive: [19] | [8] | [9] | [10] | [18] | [12] | [17]

CCCCCCCC#N
inactive: [13] | [6] | [14] | [19] | [7] | [8] | [9] | [18] | [17]

CCC(C)NC(N)=O (centres undefined)
inactive: [6] | [14] | [7] | [9] | [16] | [12]
active: [17] 50 µM

CCOc1ccc2c(c1)C(C)CC(C)(C)N2 (centres undefined)
inactive: [5] | [6] | [8] | [9] | [10] | [11]
active: [14] 34 µM | [7] 14.5 µM | [15] 3.63 µM

N#CCN(CC#N)CCN(CC#N)CC#N
inactive: [19] | [18] | [17]

C=CC(C)(CCC=C(C)C)OC(=O)c1ccccc1 (centres undefined)
active: [17] 72.6 µM
inactive: [13] | [5] | [19] | [9] | [18] | [12]

COc1c2occc2cc2ccc(=O)oc12
active: [14] 53.7 µM
inactive: [10] | [16] | [18] | [12] | [17] | [4]

CCCC[N+]1(C)CCCC1
inactive: [13] | [7] | [8] | [11] | [16] | [12]

NC(N)=Nc1nc(CSCCC(N)=NS(N)(=O)=O)cs1
inactive: [13] | [5] | [6] | [14] | [19] | [8] | [15] | [12] | [4]

CO[Si](CCCNCCN)(OC)OC
inactive: [6] | [14] | [8] | [9] | [10] | [16] | [17]

CC/C=C\CCO
inactive: [5] | [14] | [19] | [8] | [16] | [4]

Nc1ccc(S(=O)(=O)Nc2cnc3ccccc3n2)cc1
inactive: [13] | [14] | [7] | [9] | [11] | [15] | [17] | [4]

CC/C=C\CCCCCO
inactive: [13] | [14] | [19] | [10] | [15] | [12] | [17]
